Inconclusive results are not listed. Calls of active or inactive are those of the source. The call rests on the fitted dose curve; in most records, active means well fitted cell-killing curve with a large enough effect; inconclusive means small, poorly fitted or top-dose-only effect, or effect the other way; inactive means no such curve, though single readings can be large or run the other way.
Potency means the concentration at half of the fitted maximal effect.

A short description of the experiment: Quantitative High-Throughput drug screen in 47 multiple myeloma cell lines against the NCATS MIPE library collection: KMS11_JCRBsus cell viability assay (AID 1919873). Further: nearly all actives have a fitted effect of over 50% in size. Particulars: KMS11 myeloma viability, CellTiter-Glo ATP luminescence, 48 h; series mostly up to 45.8 µM. A digest of the protocol:
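500 cells/well; MIPE 4.0 drugs pin-transferred; 48 h, 37C, 5% CO2. CellTiter-Glo, 5 min RT, luminescence. Controls: DMSO 100%, media 0%.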
As for `CCc1cccc2c3c([nH]c12)C(CC)(CC(=O)O)OCC3` (stereo not drawn), the Potency result is “inactive”. For `CN1CCN(CCCN2c3ccccc3Sc3ccc(Cl)cc32)CC1`, the Potency was 14.8 µM (active). In the case of `CC#C[C@]1(O)CC[C@H]2[C@@H]3CCC4=CC(=O)CCC4=C3[C@@H](c3ccc(N(C)C)cc3)C[C@@]21C`, the Potency is 7.43 µM (active).

As to `NCCc1cnc[nH]1`, the Potency entry was “inactive”. Regarding `CS(=O)(=O)CCNCc1ccc(-c2ccc3ncnc(Nc4ccc(OCc5cccc(F)c5)c(Cl)c4)c3c2)o1`, the Potency is 20.9 µM (active). Under `Cn1c(=O)c2c(ncn2C)n(C)c1=O` stands “inactive”; under `CN1CCC(=C2c3ccccc3CC(=O)c3sccc32)CC1`, “inactive”; under `COc1cc2nc(N3CCN(C(=O)c4ccco4)CC3)nc(N)c2cc1OC`, 13.2 µM (active). In the case of `C[C@](N)(Cc1ccc(O)c(O)c1)C(=O)O`, the Potency is 7.43 µM (active).

As to `CC[C@@]1(O)C(=O)OCc2c1cc1n(c2=O)Cc2cc3c(CN(C)C)c(O)ccc3nc2-1`, the Potency is 3.72 µM (active). With `NC(=O)NO`, the Potency is 0.526 µM (active). With `O=c1[nH]cc(F)c(=O)[nH]1`, the Potency is 13.2 µM (active). As for `NC12CC3CC(CC(C3)C1)C2`, the Potency is 16.6 µM (active).

For the molecule `Cn1cnc2c1c(=O)[nH]c(=O)n2C`, the Potency is 9.35 µM (active). Regarding `CC(C)(Oc1ccc(C2CC2(Cl)Cl)cc1)C(=O)O` (stereo not drawn), the Potency result was “inactive”. On to `CN1C2CCC1CC(OC(=O)C(CO)c1ccccc1)C2` (stereo not drawn), for which the Potency entry was “inactive”.

In the case of `CN(C)C(=O)C(CCN1CCC(O)(c2ccc(Cl)cc2)CC1)(c1ccccc1)c1ccccc1`, the Potency is 10.5 µM (active). Take `CC(=O)OCC(CCn1cnc2cnc(N)nc21)COC(C)=O`: the Potency entry was “inactive”.

Values taken from PubChem BioAssay (NCATS).
